This is a sample that favours compounds with a hit; in the whole collection about 2.4% have one here.
CHO-K1 Ca ag = M1 agonist counterscreen hit in parental CHO-K1 cells; Fluo-8 calcium fluorescence; scaled to maximal ATP response, vehicle zero; activation, % at 3 µM; 360,000 compounds, 0.48% hits; AID 602248; in the data active means activation above about 15%;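 further: untransfected CHO-K1 host cells lacking M1 receptor as counterscreen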
CHRM1 antagonist = human CHRM1 antagonism; CHO-K1 hM1, Fluo-8 calcium fluorescence, ACh EC80 antagonist; inhibition, % at 3 µM; 360,000 compounds, 1.3% hits; AID 588852;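 active means percent inhibition above its own plate's cutoff, namely the mean of that plate's compound wells plus 3 SD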;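 further: peak over basal fluorescence ratio during 140 s after agonist addition; 0% = ACh EC80 plus DMSO and 100% = DMSO alone without agonist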
Target sequence (P11229 whole entry, looked up): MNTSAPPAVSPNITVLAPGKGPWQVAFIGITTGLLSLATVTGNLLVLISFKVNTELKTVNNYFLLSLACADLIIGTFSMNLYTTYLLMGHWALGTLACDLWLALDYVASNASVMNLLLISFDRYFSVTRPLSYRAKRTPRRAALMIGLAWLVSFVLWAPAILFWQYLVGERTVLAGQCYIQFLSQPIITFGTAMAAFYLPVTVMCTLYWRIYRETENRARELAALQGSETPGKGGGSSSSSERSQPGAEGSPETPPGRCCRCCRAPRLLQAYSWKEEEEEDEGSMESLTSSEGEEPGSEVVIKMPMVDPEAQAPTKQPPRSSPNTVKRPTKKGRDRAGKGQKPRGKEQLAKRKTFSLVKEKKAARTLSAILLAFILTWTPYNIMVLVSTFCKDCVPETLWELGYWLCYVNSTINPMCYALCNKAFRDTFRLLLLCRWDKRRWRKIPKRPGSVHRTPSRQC
M1 PAM parental = M1 PAM counterscreen hit in parental CHO-K1 cells | activation, % at 3 µM | ATP EC20, Fluo-8 calcium fluorescence; 0% at ATP EC20, 100% at ATP max | AID 602247 | 360,000 compounds, 0.02% hits;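 active means activation above the run cutoff, the mean activation of all test compounds plus 3 SD, cut at about 40% in these data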;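 further: peak over basal fluorescence ratio in a 140 s read after ATP addition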
CHRM1 agonist = activates human CHRM1 receptor | AID 588814 | 360,000 compounds, 0.33% hits | activation, % at 3 µM | CHO-K1 hM1, Fluo-8 calcium fluorescence, agonist mode; 0% DMSO, 100% acetylcholine EC100;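 active means activation above the run's mean compound activation plus 3 SD, cut at about 16% in these data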;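 further: peak over basal fluorescence ratio within a 140 s kinetic read after compound addition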
CHO-K1 Ca antag = counter-screen for M1 antagonists: effect in parental CHO-K1 cells | ATP-induced calcium, Fluo-8 fluorescence | inhibition, % at 3 µM | 360,000 compounds, 0.6% hits | AID 602250;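 active means inhibition above a per-plate cutoff, the plate's mean sample inhibition plus 3 SD, cut at about 24% in these data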;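 further: 0% = DMSO plus EC80 ATP and 100% = DMSO alone without ATP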
CHRM1 PAM = human CHRM1 positive allosteric modulation. CHO-K1 hM1, Fluo-8 calcium fluorescence, ACh EC20; 0% = ACh EC20, 100% = maximal ACh. activation, % at 3 µM. 360,000 compounds, 0.088% hits. AID 588819; in the data active means activation above about 19%, passing the limit was not always enough
An asterisk follows results filed as active.

SMILES | CHO-K1 Ca ag | CHRM1 antagonist | M1 PAM parental | CHRM1 agonist | CHO-K1 Ca antag | CHRM1 PAM
CCOC(=O)N1CCN(c2c(-c3ccc(C(C)C)cc3)c(=O)c2=O)CC1 | -0.9 | 5.5 | -7.3 | -1.3 | 26.2* | 4.8
CCC(C)c1ccccc1NC(=O)Cc1coc2cc3c(cc12)CCC3 (stereo not drawn) | 0.0 | 0.0 | 10.0 | -7.0 | -0.3 | -3.0
Cc1ccc(NC(=O)Nc2ccc(F)c(Cl)c2)cc1 | 14.0 | 35.6* | -10.5 | 5.2 | 21.1 | -15.3
O=C(O)c1ccc(-n2c(=O)c3ccccc3c3ccccc3c2=O)cc1 | -0.2 | 11.0 | -16.1 | -2.6 | 30.6* | -11.9
COc1ccc(OC)c(-c2c3cc(O)c(=O)cc-3oc3cc(O)c(O)cc23)c1 | 71.5* | 32.9* | -7.6 | 222.5* | 32.1* | -19.4
Cc1ccc(S(=O)(=O)CC(c2ccccc2)N2CCOCC2)cc1 (stereo not drawn) | -0.3 | -10.3 | -1.4 | -2.3 | 4.2 | 4.1
Cc1cc(NC(=O)CSc2cc(Cl)ccc2Cl)n(-c2ccccc2)n1 | 2.6 | 0.8 | -3.7 | -7.8 | 25.1* | -6.5
CC(C)CNC(=O)C1(C)CCCN1C(=O)c1ccc2c(c1)CCO2 (stereo not drawn) | 0.2 | -1.3 | -3.7 | 0.3 | 8.6 | 3.5
Cc1ccccc1C(=O)NC1CC2CCCC(C1)N2Cc1ccc(Cl)cc1 (stereo not drawn) | 0.6 | 53.9* | 16.5 | -10.4 | -6.2 | -26.0
O=C(c1ccc(Br)o1)N1CCN(CCc2ccncc2)CC1 | 1.3 | 43.6* | -6.3 | -8.3 | -14.2 | -28.9
CCOC(=O)c1[nH]c2ccccc2c1CCCN1C(=O)c2ccccc2C1=O | 0.6 | 89.0* | 19.2 | -2.0 | -9.7 | -18.1
Cc1cc2nc(-c3ccc(C#N)cc3)c(Cc3cccc(F)c3)n2c(C)c1Br | 0.2 | -18.1 | 7.6 | -3.1 | -18.3 | 0.1
O=C(NCC1CCCO1)/C(=C/c1cn(-c2ccccc2)nc1-c1cccnc1)NC(=O)c1ccccc1 (stereo not drawn) | 2.3 | 2.0 | -1.2 | -3.5 | -9.3 | 3.0
COC(=O)c1ccc(C(=O)N2CCCC(N3CCN(c4ccc(F)cc4)CC3)C2)nc1 (stereo not drawn) | -0.1 | -8.2 | -15.9 | -5.2 | -2.3 | 3.5
COc1ccc(-c2c[n+]3c4n2CCCCC4=C(c2ccc(Br)cc2)C3)cc1 | -0.4 | 34.8* | 15.0 | -14.8 | -18.2 | -27.5
O=C(OCn1nnc2ccccc2c1=O)c1ccc(S(=O)(=O)N2CCOCC2)cc1 | 1.9 | -3.6 | 16.8 | -3.6 | -7.8 | 4.9
CC(C)(C)NC(=O)CN(Cc1cccs1)C(=O)CCN1CCc2ccccc21 | 1.6 | -3.6 | -13.1 | -9.4 | 16.6 | 0.4
CN(Cc1cnccn1)C(=O)CC1C(=O)NCCN1Cc1c(F)cccc1Cl (stereo not drawn) | 0.6 | -1.1 | -2.1 | -3.5 | -12.5 | 0.4
CCN(CC)CCOC(=O)C(c1ccccc1)c1ccccc1 | 0.7 | 96.5* | 21.9 | -4.9 | -5.3 | -25.2
COC(=O)C1=C(C)NC2=C(C(=O)CCC2)C1c1ccc(-c2ccsc2C(=O)OC)o1 (stereo not drawn) | 4.4 | 5.8 | -17.1 | 25.3* | 23.4 | -3.1
O=C(NCCOc1ccccc1)c1ccccc1NC(=O)C1CCCO1 (stereo not drawn) | 18.1* | -3.3 | 8.4 | -5.2 | 1.5 | 6.8
NC(=O)c1cc(NC(=O)CCNS(=O)(=O)c2cccc(C(F)(F)F)c2)cc(C(N)=O)c1 | 0.1 | -19.7 | -15.4 | -1.0 | 1.4 | 11.3
CCN(CC)CC#CCC(O)(c1ccccc1)C1CCCCC1 (stereo not drawn) | 16.1* | 98.8* | -6.0 | -15.2 | 18.8 | -38.0
O=[N+]([O-])c1ccc(C(=S)N2CCCC2)cc1 | 0.2 | -7.3 | -4.0 | -5.2 | -8.0 | 1.4
C[C@H](CO)N1C[C@H](C)[C@@H](CN(C)C(=O)Nc2ccc(C(F)(F)F)cc2)Oc2c(NC(=O)Nc3ccc(C(F)(F)F)cc3)cccc2C1=O | 3.4 | -0.9 | 20.9 | 0.4 | -10.3 | 3.4
O=C(NCc1nc(-c2ccc(C(F)(F)F)cc2)no1)Nc1cc(Cl)cc(Cl)c1 | 6.6 | 13.3 | -3.1 | 2.2 | 35.0* | -0.9
COc1ccc(C(=O)/C=C2\Sc3ccccc3N2C)cc1 | 0.9 | -7.6 | 27.6 | -9.6 | -8.6 | 11.5
CCN(CC)C1CCN(C(=O)c2cc(COc3ccc(-n4cncn4)cc3)on2)C1 (stereo not drawn) | 0.2 | 42.2* | 5.8 | 14.5 | -0.1 | -8.4
Cc1ccc(C(C(=O)NC2CCCC2)N(CCCO)C(=O)Cn2nnc(-c3ccc(C)o3)n2)cc1 (stereo not drawn) | 0.0 | -1.9 | -5.8 | -2.2 | -4.4 | 4.5
COc1ccccc1N1CCN(/N=C\c2sccc2C)CC1 | 19.7* | 5.2 | 10.8 | -2.6 | 2.6 | 4.0
